According to PubChem BioAssay AID720526 (National Center for Advancing Translational Sciences (NCATS), 2013):
Results filed as inconclusive are left out. Where a call stands in place of a potency, no number is given. Activity calls are given as the source filed them. The call rests on the fitted dose curve; in most records, active means well fitted activation curve with a large enough effect; inconclusive means small, poorly fitted or top-dose-only effect; inactive means no such curve, though single readings can be large or run the other way.

Assay: qHTS Assay for NPC1 Promoter Activators: Hit Validation Using Renila Luciferase Read-Out for NPC1
Details: Huh7 NPC1 promoter-luciferase reporter, luminescence, 24 h; series mostly up to 76.9 µM
How it was run: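 Huh7 cells stably carrying NPC promoter-luciferase reporter, exposed to compound for 24 h at 37 deg C. Luminescence read 10 min after adding luciferase detection reagent at room temperature.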
For `O=C(CCCN1C(=O)C(c2ccccc2)Oc2cccnc21)Nc1ccccc1Cl` (stereo not drawn), the Potency was “inactive”. In the case of `O=C(CSc1nnc(-c2csc3c2CCCC3)o1)Nc1ccccc1`, the Potency is reported as “inactive”. With `COC(=O)c1ccccc1NC(=O)c1ccc(-c2ccc(Br)cc2)o1` the Potency was “inactive”. For `Cc1ccc(C(=O)c2cncc(Br)c2)cc1`, the Potency was “inactive”. For `Cc1ccc(C(=O)NC2CCN(CC(=O)Nc3c(C)cc(C)cc3C)CC2)cc1`, the Potency was “inactive”. With `COc1ccc(NC(=S)NNC(=O)c2cccs2)cc1` the Potency was “inactive”. In the case of `O=C(CSc1nnc(-c2ccccc2)o1)Nc1ccccc1F`, the Potency is reported as “inactive”. In the case of `S=C1NCN(CCc2ccccc2)CN1Cc1ccccc1`, the Potency is reported as “inactive”. In the case of `CCCC(C)NC(=O)c1ccc(OCc2ccc(Cl)cc2)c(OC)c1` (stereo not drawn), the Potency is reported as “inactive”. With `COc1ccc(C(=O)OCC(=O)N2CCCC2=O)c(OC)c1` the Potency was “inactive”. For `Cc1[nH]n(-c2cccc3ccccc23)c(=O)c1/C=N/c1sc2c(c1C#N)CCC2`, the Potency was “inactive”. In the case of `O=C(c1cc2cc([N+](=O)[O-])ccc2oc1=O)n1cccn1`, the Potency is reported as “inactive”. In the case of `CC(=O)Nc1nnc(SCC(=O)NCCOc2ccccc2)s1`, the Potency is reported as “inactive”. For `CC(C)(C)C(=O)N/C(N)=N/c1nc2ccccc2o1`, the Potency was “inactive”. In the case of `Cc1ccc(NC(=O)c2cccc(N3C(=O)CCC3=O)c2)nc1`, the Potency is reported as “inactive”. For `COc1ccccc1OCCCC(=O)NCc1ccco1`, the Potency was “inactive”. With `O=CN1CCN(C(=O)c2ccccc2Cl)CC1` the Potency was “inactive”. For `CC(C)CC(=O)N1CCN(c2ccc(NC(=O)c3ccco3)cc2)CC1`, the Potency was “inactive”. For `COc1cccc(C2Nc3ccccc3NC3=C2C(=O)CC(C)(C)C3)c1` (stereo not drawn), the Potency was “inactive”. In the case of `Cc1ccc(S(=O)(=O)N2CCN(c3cnn(C)c(=O)c3Cl)CC2)cc1`, the Potency is reported as “inactive”. For `COc1ccc(-c2noc(N3CCCC(C(=O)Nc4ccccc4F)C3)n2)cc1` (stereo not drawn), the Potency was “inactive”. For `CC(=O)c1cccc(NC(=O)N2CCOCC2)c1`, the Potency was “inactive”. With `O=C(O)CSc1nnc(-c2ccncc2)n1CCc1ccccc1` the Potency was “inactive”. With `Cc1ccc(NC(=O)NC(=O)c2ccccc2)cc1F` the Potency was “inactive”. With `O=C(N/N=C/c1ccc(-c2ccc(Br)cc2)o1)c1ccc2c(c1)OCO2` the Potency was “inactive”. In the case of `O=C(CSc1ncccn1)Nc1cccc2ccccc12`, the Potency is reported as “inactive”. In the case of `Cc1ccc(NC(=O)c2c(O)c3ccccc3n(C)c2=O)nc1`, the Potency is reported as “inactive”. In the case of `Cc1cc(C)c2c(N)c(C(=O)Nc3ccc([N+](=O)[O-])cc3)sc2n1`, the Potency is reported as “inactive”. In the case of `COc1ccc(/C=C\c2onc(C)c2S(=O)(=O)N2CCC(C(=O)NCCC(C)C)CC2)cc1`, the Potency is reported as “inactive”. For `COCC1CCN(C(=O)c2ccc3oc(Cc4ccccc4)nc3c2)C1` (stereo not drawn), the Potency was “inactive”. With `Cc1ccccc1NC(=O)Cc1nc(COC(=O)CC(C)c2ccccc2)cs1` (stereo not drawn) the Potency was “inactive”. With `CCCCn1c(Nc2ccc(OC)cc2)nc2ccccc21` the Potency was “inactive”. In the case of `N#CC/C(N)=N/NC(=O)CCCNc1ncc(C(F)(F)F)cc1Cl`, the Potency is reported as “inactive”. For `NCCOc1ccccc1-c1ccccc1`, the Potency was “inactive”. For `Cc1noc(/C=C/N(C)C)c1S(=O)(=O)N1CCCC(C(=O)N2CCCCC2)C1` (stereo not drawn), the Potency was “inactive”. In the case of `NNC(=O)c1cccc(S(=O)(=O)Nc2cc(Cl)ccc2Cl)c1`, the Potency is reported as “inactive”. In the case of `O=C(NCCc1ccccc1)c1cc2ncc(Br)cn2n1`, the Potency is reported as “inactive”. In the case of `O=C(CSc1nnc(-c2ccccn2)o1)Nc1ccccc1Cl`, the Potency is reported as “inactive”.
